HepG2 tox-1: kills HepG2 cells in TGF-b inhibitor counter-screen | HepG2 CAGA-GFP viability, ATP luminescence, 18 h | Potency, µM (series often up to 46.1 µM), for the others: top-dose activity change, negative = cytotoxicity, usual class: cytotoxic | actives 0.76% (n = 410,000) | AID 588856
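HepG2 CAGA-GFP cells (1000/well, DMEM with 1% FBS) received compound, then TGF-beta at 500 pg/mL final, and were incubated 18 hours at 37 degrees C. Viability was read by CellTiter-Glo luminescence. Media-only wells were set as complete cell-killing and DMSO as no toxicity.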
TGFb SMAD3 inh: TGF-b pathway inhibition | HepG2 CAGA-GFP TGF-b/SMAD3 reporter, GFP fluorescence, 18 h; TGF-beta stimulated, 500 pg/mL final | Potency, µM (top dose mostly 46.1 µM), for the others: at the highest dose activity, negative = inhibition, actives largely listed as inhibitors | actives 1.2% (n = 410,000); also: % is scaled to controls: 0 for no effect and ±100 for the full control effect; nearly all actives have a fitted effect of over 65% in size
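Per well, imaged GFP fluorescence of HEPG2 CAGA-GFP cells gives the signal; cells get compound, then TGF-beta (500 pg/mL final), 18 h at 37 degrees C; %Activity versus -TGF-beta and +DMSO controls.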
Nrf2 block: blocks Nrf2 signaling; Potency, µM (titrated, usually from 46 µM), for the others: at the highest dose activity change, negative = inhibition, hits mostly inhibitors; AID 504444; actives 2.1% (n = 360,000); A549 ARE-Fluc reporter, luciferase luminescence, 18-24 h; also: % is scaled to controls: 0 for no effect and ±100 for the full control effect; nearly all actives have a fitted effect of over 60% in size
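A549 ARE_Fluc cells (5000/well, 5% FBS OPTI-MEM) pre-incubated 2 h, then treated with compounds 18-24 h at 37C/5% CO2 in concentration-response. CellTiter-Fluor viability read first; BugLite luciferase luminescence after 15 min at room temperature gives Nrf2 activity.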
A549 tox: counter-screen for Nrf2 inhibitors: cytotoxicity in A549 cells; A549 ARE-Fluc cells, CellTiter-Fluor viability, 18-24 h; Potency, µM (top dose mostly 46 µM), inactives show at the top dose activity change, negative = cytotoxicity, actives largely listed as inhibitors; actives 0.16% (n = 390,000); also: % is scaled to controls: 0 for no effect and ±100 for the full control effect
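A549 ARE-Fluc cells in 5% FBS OPTI-MEM, 5000 cells/well, rested 2 h then exposed to compounds in concentration-response for 18-24 h at 37 °C. Viability by CellTiter-Fluor fluorescence (Ex 405/Em 525) after 30 min; luciferase luminescence (BugLite, 15 min, RT) read afterwards.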
Nrf2 ARE act: Nrf2 pathway activation. AREc32 ARE-luciferase reporter (MCF7-derived line), luminescence, 24 h. Potency, µM (doses to about 46.1 µM), without a hit: at the highest dose activation, usual class: activators. actives 0.31% (n = 410,000). AID 624171; also: % of control where 0% means no effect; nearly all actives have a fitted effect of over 65% in size
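AREc32_Fluc, 1000 cells/well, OPTI-MEM + 5% FBS, o/n 37 deg C 5% CO2; 23 nL cpd by pin tool, 24 hr; Steady-Glo 30 min RT, luminescence.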
TGFb CAGA inh: TGF-b pathway inhibition, cherry-pick retest; shares compounds with TGFb SMAD3 inh; Potency, µM (top dose mostly 46.1 µM), for the others: at the top dose activity, negative = inhibition, usual class: inhibitors; HepG2 CAGA-GFP TGF-b reporter, GFP fluorescence, 18 h; cells stimulated with TGF-beta, 500 pg/mL; actives 63% (n = 1,600); also: % is scaled to controls: 0 for no effect and ±100 for the full control effect; nearly all actives have a fitted effect of over 65% in size
HepG2 tox-2: toxic to HepG2 cells in TGF-b counterscreen. shares compounds with TGFb SMAD3 inh. HepG2 CAGA-GFP viability, ATP luminescence, 18 h; cells stimulated with TGF-beta, 500 pg/mL. Potency, µM (highest dose often 46.1 µM), without a hit: top-dose activity, negative = cytotoxicity, actives largely listed as inhibitors. actives 27% (n = 1,600); also: % is scaled to controls: 0 for no effect and ±100 for the full control effect; nearly all actives have a fitted effect of over 70% in size
TGFb CCL64 inh: blocks TGF-b signaling in CCL64 reporter cells. AID 720536. Potency, µM (highest dose often 46.1 µM), without a hit: at the top dose activity, negative = inhibition, most hits filed as inhibitors. shares compounds with TGFb SMAD3 inh. actives 41% (n = 1,600). CCL64 CAGA-GFP reporter, TGF-b stimulated, GFP fluorescence, 18 h; also: nearly all actives have a fitted effect of over 65% in size
COP TGFb inh: validation of TGF-b inhibitors in HepG2 COP promoter reporter; actives 3% (n = 1,600); shares compounds with TGFb SMAD3 inh; HepG2 COP-GFP TGF-b reporter, GFP fluorescence, 18 h; cells stimulated by added recombinant TGF-beta; AID 720537; Potency, µM (series often up to 46.1 µM), for the others: at the highest dose activity, negative = inhibition, hits mostly inhibitors; also: nearly all actives have a fitted effect of over 70% in size
* hit, by the source's call; ? = inconclusive; . = not tested or not shown. An excerpt weighted towards active compounds, which were near 3.6% of everything screened. Calls follow the shape of the dose curve; as a rule, active = well fitted curve in the direction sought with a large enough effect; inconclusive = small, poorly fitted or top-dose-only effect, or another doubt; inactive = no such curve, though single readings can be large; an effect the other way counts as inactive or inconclusive. Potency is read from the fitted curve at half-maximal effect.

SMILES	HepG2 tox-1	TGFb SMAD3 inh	Nrf2 block	A549 tox	Nrf2 ARE act	TGFb CAGA inh	HepG2 tox-2	TGFb CCL64 inh	COP TGFb inh
CCOc1ccc(C2C(C(=O)Nc3ccccc3)=C(C)Nc3nc(-c4ccccc4Cl)nn32)cc1OC (centres undefined)	-17%	-8%	?	-13%	17%	.	.	.	.
COC(=O)c1ccc(NC(=O)CSc2nc3cccnc3n2C)cc1	-28%	0%	?	-7%	0%	.	.	.	.
O=C(Nc1ccccc1)Nc1ncc([N+](=O)[O-])s1	-23%	3.2µM*	?	23µM*	0%	13µM*	?	18µM*	87%
COc1cc(/C=N/n2cc(-c3ccccc3)[nH]c2=S)cc(OC)c1O	-2%	16µM*	6%	6%	14%	15µM*	1%	-30%	3%
Cn1c(=S)oc2ccccc21	-70%	0%	-7%	-3%	0%	.	.	.	.
Cc1ccc(C)c(OCCC(=O)OCC(=O)Nc2cc(S(=O)(=O)N3CCOCC3)ccc2C)c1	-53%	-3%	?	1%	3%	.	.	.	.
COc1cc(-c2noc(C)c2/C=C/c2cccc([N+](=O)[O-])c2)cc(OC)c1OC	-19%	13µM*	-29%	?	-1%	?	-27%	?	-11%
O=C(c1ccc(F)cc1)C(CN1CCOCC1)c1ccccc1 (centres undefined)	18µM*	3.5µM*	-29%	-2%	?	7.3µM*	16µM*	3.7µM*	?
COc1ccc(Cl)cc1NC(=O)CN1c2ccccc2CC1C (centres undefined)	-40%	?	?	-2%	2%	?	-21%	?	28%
OCCCNc1cc(-c2ccnc(Nc3cccc(Cl)c3)n2)ccn1	-5%	0.28µM*	?	-10%	-2%	0.058µM*	0.23µM*	0.18µM*	26%
CC(C)c1ccccc1NC(=O)Cn1c(/C=C/c2ccccc2)nc2ccccc21	13µM*	10µM*	7%	2%	5%	-24%	?	?	-10%
COc1ccc(NC(=S)N(CCCN2CCCC2)Cc2cccn2Cc2ccc(Cl)cc2)cc1Cl	6.3µM*	3.2µM*	-8%	?	-3%	?	?	?	-1%
C[C@]12c3[nH]c4cc(-c5ccco5)ccc4c3CCN1C(=O)[C@@H](CC(=O)NCCC1=CCCCC1)C[C@@H]2C(=O)N1CCOCC1	3%	11µM*	?	?	9%	?	?	?	50%
CCOc1ccc(NS(=O)(=O)c2ccc(NC(=S)NC(=O)CC(C)C)cc2)cc1	-100%	0%	.	?	4%	.	.	.	.
Cc1ccc(C(=O)OC(C)C(=O)Nc2ccc3c(c2)OCO3)c(O)c1 (centres undefined)	-33%	?	5%	-3%	5%	.	.	.	.

Compound activity deposited in PubChem BioAssay by National Center for Advancing Translational Sciences (NCATS).
